In PubChem BioAssay (NCATS):
Records with an inconclusive call do not appear. A call without a number means that no potency is given here. Calls of active or inactive are those of the source. Calls follow the shape of the dose curve; as a rule, active = well fitted cell-killing curve with a large enough effect; inconclusive = small, poorly fitted or top-dose-only effect, or effect the other way; inactive = flat fitted curve, though single readings scatter.

Tested on: JEG-3
Experiment: Primary qHTS to identify gynecologic anti-cancer compounds using libraries of approved drugs and bioactive compounds (AID 1345084); also: nearly all actives have a fitted effect of over 55% in size
Conditions: Gynecologic cancer cell panel viability, ATPlite luminescence, 48 h; series mostly up to 57.5 µM
Procedure, shortened: (§1)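 Five-point cytotoxicity, 48 h drug exposure at 37 C, 5% CO2, on cells seeded 16 h beforehand. ATP content read by ATPlite luminescence.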
Potency is read from the fitted curve at half-maximal effect.

**Q.** Which Potency does the source give for `CC(C)(C)c1nnc(NS(=O)(=O)c2ccc(N)cc2)s1` here?
**A.** inactive

**Q.** `N=C(N)N` was tested. Which Potency did it give?
**A.** inactive

**Q.** How did the Potency turn out when `Cc1ccc(C(=O)c2ccc(CC(=O)O)n2C)cc1` was run?
**A.** inactive

**Q.** With `CCCCCCCC/C=C/C(=O)O` as the compound, how does the Potency read?
**A.** inactive

**Q.** For `O=C(/C=C/c1ccccc1)NCCO`, which Potency is on record?
**A.** inactive

**Q.** `COc1cc2c3cc1Oc1cc(ccc1O)C[C@@H]1c4c(cc(OC)c(O)c4Oc4ccc(cc4)C[C@@H]3N(C)CC2)CC[N+]1(C)C` was tested. Which Potency did it give?
**A.** inactive

**Q.** Which Potency does the source give for `O=C(O)Cc1ccc2c(c1)C(=O)c1ccccc1CO2` here?
**A.** inactive

**Q.** With `O=C(Nc1ccc(C(=O)O)c(O)c1)c1ccccc1` as the compound, how does the Potency read?
**A.** inactive

**Q.** Which Potency does the source give for `CO[C@@]1(NC(=O)Cc2cccs2)C(=O)N2C(C(=O)O)=C(COC(N)=O)CS[C@@H]21` here?
**A.** inactive

**Q.** `Nc1ccc(O)c(C(=O)O)c1` was tested. Which Potency did it give?
**A.** inactive

**Q.** `C=CCCCCCCCCC(=O)O` was tested. Which Potency did it give?
**A.** inactive

**Q.** Which Potency does the source give for `Nc1c(CC(=O)O)cccc1C(=O)c1ccc(Br)cc1` here?
**A.** inactive

**Q.** For `O=C(OCc1ccccc1)c1ccccc1`, which Potency is on record?
**A.** inactive

**Q.** How did the Potency turn out when `CCCCCCCCCCCCOCCO` was run?
**A.** inactive

**Q.** For `CN(C)[C@@H]1C(=O)C(C(=O)NCN2CCCC2)=C(O)[C@@]2(O)C(=O)C3=C(O)c4c(O)cccc4[C@@](C)(O)C3C[C@@H]12` (some centres undefined), which Potency is on record?
**A.** inactive

**Q.** For `O=C(O)Cc1ccc(-c2ccccc2)cc1`, which Potency is on record?
**A.** inactive

**Q.** With `Cc1c(Nc2ncccc2C(=O)O)cccc1C(F)(F)F` as the compound, how does the Potency read?
**A.** inactive

**Q.** Which Potency does the source give for `CC(C(=O)O)c1ccc2c(c1)[nH]c1ccc(Cl)cc12` (centres undefined) here?
**A.** inactive

**Q.** Which Potency does the source give for `CCCOC(=O)c1ccc(O)cc1` here?
**A.** inactive

**Q.** How did the Potency turn out when `CCCCCCCCCCCC(=O)[O][Sn]([CH2]CCC)([CH2]CCC)[O]C(=O)CCCCCCCCCCC` was run?
**A.** inactive

**Q.** Which Potency does the source give for `O=C(O)/C=C\C(=O)O` here?
**A.** inactive

**Q.** Which Potency does the source give for `CCOC(=O)c1ccccc1O` here?
**A.** inactive

**Q.** For `Cc1c(N)c(=O)n(-c2ccccc2)n1C`, which Potency is on record?
**A.** inactive

**Q.** For `C[N+]1(C)[C@@H]2CC(OC(=O)[C@H](CO)c3ccccc3)C[C@H]1[C@@H]1O[C@@H]12` (some centres undefined), which Potency is on record?
**A.** inactive

**Q.** For `c1ccc2sc(SSc3nc4ccccc4s3)nc2c1`, which Potency is on record?
**A.** inactive

**Q.** For `CC(=O)c1ccc(OCC(=O)N2CCCCC2)cc1`, which Potency is on record?
**A.** inactive

**Q.** For `CCOc1ccc2nc(S(N)(=O)=O)sc2c1`, which Potency is on record?
**A.** inactive

**Q.** Which Potency does the source give for `CN(C)CCn1nnnc1SCC1=C(C(=O)O)N2C(=O)[C@@H](NC(=O)Cc3csc(N)n3)[C@H]2SC1` here?
**A.** inactive

**Q.** How did the Potency turn out when `CCCCCCCCCCCCCCCC(=O)OC(C)C` was run?
**A.** inactive

**Q.** `CCCCCCCCCCCCCCCCCC(=O)O` was tested. Which Potency did it give?
**A.** inactive

**Q.** With `CNC(=O)c1c(I)c(NC(=O)CCCCC(=O)Nc2c(I)c(C(=O)O)c(I)c(C(=O)NC)c2I)c(I)c(C(=O)O)c1I` as the compound, how does the Potency read?
**A.** inactive

**Q.** How did the Potency turn out when `CCC1C(=O)OCC1Cc1cncn1C` (centres undefined) was run?
**A.** inactive

**Q.** `Nc1ccc(C(=O)O)c(O)c1` was tested. Which Potency did it give?
**A.** inactive

**Q.** `[O-][n+]1ccccc1SSc1cccc[n+]1[O-]` was tested. Which Potency did it give?
**A.** 2 µM (active)

Tested on: OV90
Experiment: as above
Conditions: Gynecologic cancer cell panel viability, ATPlite luminescence, 48 h; series mostly up to 57.5 µM
Procedure, shortened: as §1

**Q.** `CC(C)(C)c1nnc(NS(=O)(=O)c2ccc(N)cc2)s1` was tested. Which Potency did it give?
**A.** inactive

**Q.** With `N=C(N)N` as the compound, how does the Potency read?
**A.** inactive

**Q.** For `Cc1ccc(C(=O)c2ccc(CC(=O)O)n2C)cc1`, which Potency is on record?
**A.** inactive

**Q.** `CCCCCCCC/C=C/C(=O)O` was tested. Which Potency did it give?
**A.** inactive

**Q.** With `O=C(/C=C/c1ccccc1)NCCO` as the compound, how does the Potency read?
**A.** inactive

**Q.** `COc1cc2c3cc1Oc1cc(ccc1O)C[C@@H]1c4c(cc(OC)c(O)c4Oc4ccc(cc4)C[C@@H]3N(C)CC2)CC[N+]1(C)C` was tested. Which Potency did it give?
**A.** inactive

**Q.** How did the Potency turn out when `O=C(O)Cc1ccc2c(c1)C(=O)c1ccccc1CO2` was run?
**A.** inactive

**Q.** How did the Potency turn out when `O=C(Nc1ccc(C(=O)O)c(O)c1)c1ccccc1` was run?
**A.** inactive

**Q.** For `CO[C@@]1(NC(=O)Cc2cccs2)C(=O)N2C(C(=O)O)=C(COC(N)=O)CS[C@@H]21`, which Potency is on record?
**A.** inactive

**Q.** How did the Potency turn out when `Nc1ccc(O)c(C(=O)O)c1` was run?
**A.** inactive

**Q.** For `C=CCCCCCCCCC(=O)O`, which Potency is on record?
**A.** inactive

**Q.** For `Nc1c(CC(=O)O)cccc1C(=O)c1ccc(Br)cc1`, which Potency is on record?
**A.** inactive

**Q.** `O=C(OCc1ccccc1)c1ccccc1` was tested. Which Potency did it give?
**A.** inactive

**Q.** With `CCCCCCCCCCCCOCCO` as the compound, how does the Potency read?
**A.** inactive

**Q.** `CN(C)[C@@H]1C(=O)C(C(=O)NCN2CCCC2)=C(O)[C@@]2(O)C(=O)C3=C(O)c4c(O)cccc4[C@@](C)(O)C3C[C@@H]12` (some centres undefined) was tested. Which Potency did it give?
**A.** inactive

**Q.** With `O=C(O)Cc1ccc(-c2ccccc2)cc1` as the compound, how does the Potency read?
**A.** inactive

**Q.** With `Cc1c(Nc2ncccc2C(=O)O)cccc1C(F)(F)F` as the compound, how does the Potency read?
**A.** inactive

**Q.** For `CC(C(=O)O)c1ccc2c(c1)[nH]c1ccc(Cl)cc12` (centres undefined), which Potency is on record?
**A.** inactive

**Q.** Which Potency does the source give for `CCCOC(=O)c1ccc(O)cc1` here?
**A.** inactive

**Q.** How did the Potency turn out when `CCCCCCCCCCCC(=O)[O][Sn]([CH2]CCC)([CH2]CCC)[O]C(=O)CCCCCCCCCCC` was run?
**A.** inactive

**Q.** How did the Potency turn out when `O=C(O)/C=C\C(=O)O` was run?
**A.** inactive

**Q.** Which Potency does the source give for `CCOC(=O)c1ccccc1O` here?
**A.** inactive

**Q.** For `Cc1c(N)c(=O)n(-c2ccccc2)n1C`, which Potency is on record?
**A.** inactive

**Q.** `C[N+]1(C)[C@@H]2CC(OC(=O)[C@H](CO)c3ccccc3)C[C@H]1[C@@H]1O[C@@H]12` (some centres undefined) was tested. Which Potency did it give?
**A.** inactive

**Q.** Which Potency does the source give for `c1ccc2sc(SSc3nc4ccccc4s3)nc2c1` here?
**A.** inactive

**Q.** Which Potency does the source give for `COc1cc(NC(C)CCCN)c2ncccc2c1` (centres undefined) here?
**A.** inactive

**Q.** `CC(=O)c1ccc(OCC(=O)N2CCCCC2)cc1` was tested. Which Potency did it give?
**A.** inactive

**Q.** For `CCOc1ccc2nc(S(N)(=O)=O)sc2c1`, which Potency is on record?
**A.** inactive

**Q.** `CN(C)CCn1nnnc1SCC1=C(C(=O)O)N2C(=O)[C@@H](NC(=O)Cc3csc(N)n3)[C@H]2SC1` was tested. Which Potency did it give?
**A.** inactive

**Q.** With `CCCCCCCCCCCCCCCC(=O)OC(C)C` as the compound, how does the Potency read?
**A.** inactive

**Q.** How did the Potency turn out when `CCCCCCCCCCCCCCCCCC(=O)O` was run?
**A.** inactive

**Q.** `CNC(=O)c1c(I)c(NC(=O)CCCCC(=O)Nc2c(I)c(C(=O)O)c(I)c(C(=O)NC)c2I)c(I)c(C(=O)O)c1I` was tested. Which Potency did it give?
**A.** inactive

**Q.** `CCC1C(=O)OCC1Cc1cncn1C` (centres undefined) was tested. Which Potency did it give?
**A.** inactive

**Q.** With `Nc1ccc(C(=O)O)c(O)c1` as the compound, how does the Potency read?
**A.** inactive

**Q.** For `[O-][n+]1ccccc1SSc1cccc[n+]1[O-]`, which Potency is on record?
**A.** 1.78 µM (active)
